Experimental data from PubChem BioAssay (EPA / NIEHS).
The source made the active and inactive calls. Rule for the calls: active = hit-call score of the fitted dose curve at least 0.9, where 1 is the maximum; inactive = score below 0.9.

These compounds were tested on Bcl-2 (BID) gene, BID (gene 637) (assay: LTEA_HepaRG_BID: Life Technologies and Expression Analysis (LTEA) Assay for Bcl-2 (BID) gene using HepaRG (AID 2283476)). Conditions: mRNA level, 48 h; actives raise or lower the signal.
Method: LTEA_HepaRG is a cell based, multiplexed-readout assay that uses HepaRG, a human liver cell line, with measurements taken at 48 hours after chemical dosing on a 96-well plate.LTEA_HepaRG_BID is one of 102 assay component(s) measured in the LTEA HepaRG cell culture assay. It is a marker of Cell proliferation, survival, death.Data from the assay component LTEA_HepaRG_BID was analyzed into 1 endpoint. This assay endpoint, LTEA_HepaRG_BID, was analyzed with bidirectional fitting relative to DMSO as the negative control and baseline of activity. Using a type of inducible reporter, measures of mRNA induction for gain or loss-of-signal activity can be used to understand regulation of transcription factor activity. To generalize the intended target to other relatable targets, this assay endpoint is annotated to the cell cycle intended target family, where the subfamily is Cell proliferation, survival, death.
A total of 1060 chemcials from the ToxCast library were tested in eight-point concentration-response experiments. Cell culture and cytotoxicity assays were conducted at Thermo Fisher Scientific's Custom Services facility (Madison, WI). A single lot of human HepaRG cells (Thermo Fisher Scientific, Frederick, MD) was used for the cell culture experiments. 96-well format collagen type I coated plates of human HepaRG cells were prepared using established methods. Briefly, cryopreserved HepaRG cells were thawed, plated at a density of approximately 100,000 cells/well in HepaRG Thaw, Plate, and General Purpose media (HPRG770, Thermo Fisher Scientific), and incubated for 48 hours. 0.5% DMSO was selected as vehicle control to balance the requisite need of DMSO in HepaRG cultures to maintain differentiation (for example, baseline metabolism, proportions of hepatocytes vs. cholangiocytes), while enabling further hepatic receptor pathway activation (for example, PXR and CAR) in response to chemical exposure. 48 hours after plating, the culture medium was replaced with HepaRG Serum-Free Incudtion Media. Cells were exposed to each test chemical in duplicate and maintained in CO2 incubators for another 48 hours. Chemical plates were thawed to room temperature and 200x concentrations of treatment groups were prepared. 8-point conentration-reponse curves were made with the highest exposure at 100 uM, followed by half-log dilutions, all in 0.5% DMSO. Each test plate contained variouse controls, induction positive controls (1mM phenobarbital), cytotoxicity positive controls ([…] aflatoxin B1), vehicle controls (0.5% DMSO), and total lysis controls (0.5% DMSO). Cell morphology images were taken using an Essen IncuCyte FLR automated microscope, with six 96-well plates imaged in about 24 minutes. Images were captured and exported and JPEG files. Spent culture media was transfered to black-well plates for the LDH assay, and remaining media was sorted at -80 C for later use. Cells were treated with RLT buffer and frozen until shipped for gene expression analysis. Total RNA was isolated from the cell suspension in 75 uL of Buffer RLT (Qiagen, Germantown, MD 20874) by Quintiles/Expression Analysis (Durham, NC) using a custom isolation procedure. Total RNA from each plate well was transferred to a preamplification plate. Fluidigm's 96.96 Dynamic ArrayTM (Fluidigm, Amsterdam, the Netherlands) technology was used for gene expression analyses by quantitative reverse transcription polymerase chain reaction (qRT-PCR, performed by Quintiles/Expression Analysis, Durham, NC)89. Standard TaqManTM Assays (Applied Biosystems/ThermoFisher Scientific, Foster City, CA) were used to assess the expression of 93 genes selected based on their selectivity and sensitivity to important hepatic receptors known to be modulated by environmental chemicals; importance in human hepatocyte functionality; and hepatotoxicity. […]

outcome, inactive:
CN(Cc1cnc2nc(N)nc(N)c2n1)c1ccc(C(=O)N[C@@H](CCC(=O)O)C(=O)O)cc1
CN(C)CCOC(c1ccccc1)c1ccccc1
CCCCC(CC)C(=O)O (stereo not given)
O=C1NS(=O)(=O)c2ccccc21
CCCCCCCCCCCCOS(=O)(=O)O
CCCCCCCCCCCCCCC
O=C(CCCN1CCC(O)(c2ccc(Cl)cc2)CC1)c1ccc(F)cc1
CCCCC=O
CCCCc1oc2ccccc2c1C(=O)c1cc(I)c(OCCN(CC)CC)c(I)c1
CC(=O)Nc1ccc(O)cc1
OCC(CO)(CBr)CBr
O=C(c1ccccc1)c1ccccc1
CS(=O)(=O)c1ccc([C@@H](CC2CCCC2)C(=O)Nc2cnccn2)cc1Cl
CCC(C)c1ccccc1O (stereo not given)

AC50, active:
N=C(N)c1ccc(OCCCCCOc2ccc(C(=N)N)cc2)cc1 68.3 µM
